Results published in PubChem BioAssay (EPA / NIEHS).
Inconclusive results are not listed. Activity calls are given as the source filed them. How the source made its calls, unless noted: active means hit-call score of the fitted dose curve at least 0.9, where 1 is the maximum; inconclusive means response in the unintended direction; inactive means score below 0.9.

Tests used:
[1] = TOX21_p53_BLA_p2_viability: Viability Assessment in the Tox21 HCT-116 p53 Agonism Beta-lactamase Assay, Phase 2 (AID 2283591);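 further: compound exposure lasted 16 h at 37 °C; actives lower the ATP signal meaning cytotoxicity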
Summary of the method: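 Cytotoxicity readout: CellTiter-Glo ATP luminescence, 30 min at room temperature, after the beta-lactamase read. Cells were HCT116 exposed 16 h at 37C to compounds pin-transferred at 217-fold dilution from DMSO stocks.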

[2] = molecular target: Cellular tumor antigen p53 (Homo sapiens) (UniProt P04637); assay: TOX21_p53_BLA_p2_ratio: Tox21 HCT-116 p53 Agonism Beta-lactamase Assay, Ratio, Phase 2 (AID 2283592)
Sequence of Cellular tumor antigen p53 (Homo sapiens) (P04637 whole entry, looked up): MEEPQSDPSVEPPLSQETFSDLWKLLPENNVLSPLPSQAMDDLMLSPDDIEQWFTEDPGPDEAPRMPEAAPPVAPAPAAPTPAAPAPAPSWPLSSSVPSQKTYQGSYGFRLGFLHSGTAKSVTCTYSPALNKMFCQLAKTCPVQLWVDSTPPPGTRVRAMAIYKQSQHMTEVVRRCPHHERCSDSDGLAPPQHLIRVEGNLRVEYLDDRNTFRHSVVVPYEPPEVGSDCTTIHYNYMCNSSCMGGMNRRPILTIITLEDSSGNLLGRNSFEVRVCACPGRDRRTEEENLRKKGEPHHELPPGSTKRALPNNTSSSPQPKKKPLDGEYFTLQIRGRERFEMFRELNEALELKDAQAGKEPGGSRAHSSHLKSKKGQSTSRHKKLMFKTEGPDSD
Summary of the method: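 Read-out is the blue/green (460/530 nm, 405 nm excitation) ratio after 2 h CCF4-AM loading, fitted as gain versus DMSO. Compounds, pinned at 217-fold dilution from DMSO stocks, stayed 16 h on HCT-116 beta-lactamase reporter cells seeded 5 h earlier.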

[3] = TOX21_p53_BLA_p3_viability: Viability Assessment in the Tox21 HCT-116 p53 Agonism Beta-lactamase Assay, Phase 3 (AID 2283593);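 further: cells exposed to compound for 16 h before reading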
Summary of the method: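 Cellular ATP was quantified by CellTiter-Glo luminescence, read after 30 min at room temperature. Beforehand, HCT116 cells (4000/well) received compound 5 h post-seeding, 217-fold diluted from DMSO, then incubated 16 h at 37C.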

[4] = molecular target: Cellular tumor antigen p53 (Homo sapiens) (UniProt P04637); assay: TOX21_p53_BLA_p3_ratio: Tox21 HCT-116 p53 Agonism Beta-lactamase Assay, Ratio, Phase 3 (AID 2283596)
Summary of the method: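 Cells were seeded at 4000/well, rested 5 h at 37C, then dosed with DMSO compound solutions (217-fold dilution) for 16 h. CCF4-AM substrate was loaded for 2 h at room temperature, and the 460/530 nm emission ratio was fitted for gain of signal versus DMSO.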

[5] = TOX21_p53_BLA_p4_viability: Viability Assessment in the Tox21 HCT-116 p53 Agonism Beta-lactamase Assay, Phase 4 (AID 2283597);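 further: hits lower the luminescence signal meaning cytotoxicity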
Summary of the method: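 Cytotoxicity as reduced cellular ATP (CellTiter-Glo luminescence, 30 min room temperature), measured in the same wells following the CCF4 FRET p53 reading. Human HCT-116 cells received compounds in DMSO (217-fold dilution) for 16 h.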

[6] = TOX21_p53_BLA_p5_viability: Viability Assessment in the Tox21 HCT-116 p53 Agonism Beta-lactamase Assay, Phase 5 (AID 2283600)
Summary of the method: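 Viability came from CellTiter-Glo ATP luminescence, read after 30 min at room temperature. Before this, HCT-116 p53-bla cells (4000/well) had 16 hours of compound exposure at 37C, with DMSO stocks diluted 217-fold on transfer.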

[7] = molecular target: Cellular tumor antigen p53 (Homo sapiens) (UniProt P04637); assay: TOX21_p53_BLA_p4_ratio: Tox21 HCT-116 p53 Agonism Beta-lactamase Assay, Ratio, Phase 4 (AID 2283601)
Summary of the method: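 Signal is the blue/green (460nm/530nm) ratio of cleaved versus uncleaved CCF4-AM substrate, read after 2 h substrate loading. Cells were HCT116 carrying the p53-responsive beta-lactamase reporter, dosed 16 h at 37C, 5% CO2; CellTiter-Glo measured in parallel.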

[8] = molecular target: Cellular tumor antigen p53 (Homo sapiens) (UniProt P04637); assay: TOX21_p53_BLA_p5_ratio: Tox21 HCT-116 p53 Agonism Beta-lactamase Assay, Ratio, Phase 5 (AID 2283599)
Summary of the method: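 Beta-lactamase reporter ratio (blue 460 nm over green 530 nm, 405 nm excitation) after 2 h CCF4-AM loading, in HCT-116 cells exposed 16 h at 37 C to compounds pinned at 217-fold dilution. Increases relative to DMSO baseline scored.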

[9] = CCTE_Harrill_HTTr_Viability_MCF7: CCTE's 6-hour Cell Viability Assessment for the High-Throughput Transcriptomics (HTTr) Platform, in MCF-7 cells cultured in DMEM + 10% fetal bovine serum, Harrill Lab (AID 2284010; active means hit-call score of the fitted dose curve at least 0.9, where 1 is the maximum; inactive means score below 0.9)
Summary of the method: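 Read-out is propidium iodide gain of signal by high-content imaging, reflecting membrane integrity loss. Measurements are taken 6 h after dosing, eight concentrations per chemical, with DMSO serving as baseline for bidirectional curve fitting.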

[10] = CCTE_Harrill_HTTr_Apoptosis_MCF7: CCTE's 6-hour Apoptosis Assessment for the High-Throughput Transcriptomics (HTTr) Platform, in MCF-7 cells cultured in DMEM + 10% fetal bovine serum, Harrill Lab (AID 2284011; active means hit-call score of the fitted dose curve at least 0.9, where 1 is the maximum; inactive means score below 0.9)
Summary of the method: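 High-content imaging of CellEvent Caspase 3/7 Green signal follows a six-hour exposure, with eight concentrations per chemical. MCF-7 cells grown in DMEM plus 10% fetal bovine serum; activity fitted in both directions against DMSO.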

[11] = CCTE_Harrill_HTTr_CellCount_MCF7: CCTE's Cell Proliferation Assessment for the High-Throughput Transcriptomics (HTTr) Platform, Harrill Lab (AID 2284012);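 further: cells exposed to compound for six hours; intended direction is loss of nuclei count meaning fewer cells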
Summary of the method: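 Cell count served as viability reporter: loss of Hoechst-stained nuclei, counted by high content imaging, marks decreased growth or survival. Exposure was 6 h in MCF-7 cells across eight concentrations, with DMSO as baseline.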

Measured: AC50

C[C@H](CN1CCCC1)C(=O)c1ccc(C(F)(F)F)cc1
inactive: [1] | [2] | [3] | [4] | [5] | [6]

Cc1cccc(C)c1NC(=O)c1ccccc1C(=O)O
not listed: [8] | [9] | [10] | [11]
inactive: all other assays above

CNC(=O)CN(CCN(CCN(CC(=O)[O-])CC(=O)NC)CC(=O)[O-])CC(=O)[O-].O.[Gd+3]
not listed: [8] | [9] | [10] | [11]
inactive: all other assays above

C=C[C@]1(C)C[C@@H](OC(=O)CSC(C)(C)CNC(=O)[C@H](N)C(C)C)[C@]2(C)[C@H](C)CC[C@]3(CCC(=O)[C@H]32)[C@@H](C)[C@@H]1O
not listed: [8] | [9] | [10] | [11]
inactive: all other assays above

OCCCNc1ccccc1
not listed: [8] | [9] | [10] | [11]
inactive: all other assays above

COc1cc2[nH]c(C)c(CCN3CCN(c4ccccc4)CC3)c2cc1OC
inactive: [1] | [2] | [3] | [4] | [5] | [6]

O=C(O)CCCCCCCCCCCBr
not listed: [8] | [9] | [10] | [11]
inactive: all other assays above

CNCCCCOc1ccccc1Cc1ccccc1
inactive: [1] | [2] | [3] | [4] | [6]
active: [5] 36.4 µM

COc1ccc(N)c(OC)c1
not listed: [6] | [9] | [10] | [11]
inactive: all other assays above

OC(CN1CCC(Cc2ccc(F)cc2)CC1)c1ccc(Cl)cc1 (centres undefined)
not listed: [8] | [9] | [10] | [11]
inactive: all other assays above

CC(C)(C)c1ccc(C(=O)CCCN2CCC(OC(c3ccccc3)c3ccccc3)CC2)cc1
inactive: [1] | [2] | [5] | [6]
active: [3] 31.1 µM | [4] 34.6 µM

CN(C/C=C/C#CC(C)(C)C)Cc1cccc2ccccc12
not listed: [8] | [9] | [10] | [11]
inactive: all other assays above

OCC1CC2CC1C1CCC(CO)C21 (centres undefined)
not listed: [6]
inactive: all other assays above

CC(C)Oc1ccc2c(=O)c(-c3ccccc3)coc2c1
not listed: [8] | [9] | [10] | [11]
inactive: all other assays above

Cc1ccc(S(=O)(=O)NC(=O)NN2CC3CCCC3C2)cc1 (centres undefined)
not listed: [8] | [9] | [10] | [11]
inactive: all other assays above
